Measured values published in the supplement of paper PMC13380429.
Counter-ions that a name gives are not always drawn.

Key:
[1] = system: Vero E6 infected with SARS-CoV-2; assay: morphology score (similarity to uninfected cells); higher = more like uninfected cells; conditions: 24 h
[2] = system: Vero E6 infected with SARS-CoV-2; assay: SARS-CoV-2 infection rate relative to infected DMSO; higher = more infection, active = 60 or less; conditions: 24 h

SMILES | morphology score [1] | SARS-CoV-2 infection rate [2]
CC(C)NCC(O)c1cc(O)cc(O)c1 (configuration not stated) [metaproterenol] (10 µM) | 0.132 | 104% (inactive)
O=c1oc(-c2ccc(C(F)(F)F)cc2)nn1Cc1cc(Cl)ccc1O (10 µM) | 0.593 | 39.5% (active)
CCN(CC)CCOc1ccc(/C(=C(\Cl)c2ccccc2)c2ccccc2)cc1 [clomifene] (0.833333 µM) | 0.172 | 96.5% (inactive)
CCCn1c(=O)[nH]c(=O)c2nc[nH]c21 [enprofylline] (10 µM) | 0.188 | 94% (inactive)
CC(C)NC(=N)NC(=N)Nc1ccc(Cl)cc1 [proguanil] (10 µM) | -0.0553 | 112% (inactive)
COc1ccc(O)c(C(C)(C)C)c1.COc1ccc(O)cc1C(C)(C)C [butylated-hydroxyanisole] (10 µM) | -0.127 | 116% (inactive)
OC[C@H]1O[C@@H](Oc2ccc(O)cc2)[C@H](O)[C@@H](O)[C@@H]1O [arbutin] (10 µM) | 0.104 | 104% (inactive)
N#CN=C(NCCCCCCOc1ccc(Cl)cc1)Nc1ccncc1 (10 µM) | -0.0862 | 96.5% (inactive)
CCn1cc(-c2cccc(C(F)(F)F)c2)c2sc(C(=N)NC3CCS(=O)(=O)CC3)cc2c1=O (10 µM) | -0.122 | 110% (inactive)
C[C@H](Oc1cc(-c2cnn(C3CCNCC3)c2)cnc1N)c1c(Cl)ccc(F)c1Cl [crizotinib-(S)] (0.833333 µM) | 0.602 | 99% (inactive)
CCCCCCCCCCCCCCCC(=O)OC[C@@H](NC(=O)C(Cl)Cl)[C@H](O)c1ccc([N+](=O)[O-])cc1 [chloramphenicol-palmitate] (10 µM) | 0.04 | 106% (inactive)
NC(=O)N1CCC(CC(=O)N2CCC([C@H]3c4ncc(Br)cc4CCc4cc(Cl)cc(Br)c43)CC2)CC1 [lonafarnib] (10 µM) | 0.736 | 43.5% (active)
CCNCCS(=O)(=O)NC[C@@]1(c2ccccc2)SC(NC(=O)C(C)(C)C)=NN1C(=O)C(C)(C)C [litronesib] (10 µM) | -0.218 | 100% (inactive)
Oc1cccc2cccnc12 [oxyquinoline] (10 µM) | 0.202 | 93.5% (inactive)
O=C(O)c1cc(-c2ccccc2)nc2ccccc12 [cinchophen] (10 µM) | 0.0922 | 104% (inactive)
CC(C)n1nc(C#Cc2ccccc2)c2c(N)ncnc21 (10 µM) | 0.471 | 69.5% (inactive)
CCCCCCOC(=O)NC(=N)c1ccc(NCc2nc3cc(C(=O)N(CCC(=O)OCC)c4ccccn4)ccc3n2C)cc1 [dabigatran-etexilate] (10 µM) | 0.027 | 98.5% (inactive)
NC(=O)c1cc([N+](=O)[O-])cc([N+](=O)[O-])c1 [nitromide] (10 µM) | 0.265 | 83.5% (inactive)
CCOC(=O)OC(C)OC(=O)[C@@H]1N2C(=O)[C@@H](NC(=O)[C@H](N)c3ccccc3)[C@H]2SC1(C)C (some centres not stated) [bacampicillin] (10 µM) | -0.0144 | 114% (inactive)

SMILES | morphology score [1] | SARS-CoV-2 infection rate [2]
c1ccc(CCCCN2CCC(c3ccccc3)CC2)cc1 (10 µM) | 0.286 | 73.5% (inactive)
CCCn1c(=O)c2[nH]cnc2n(-c2ccc(Cl)cc2)c1=O [arofylline] (10 µM) | 0.178 | 108% (inactive)
N=C(N)NCCC[C@@H](NC(=O)[C@@H]1CCCN1C(=O)[C@@H]1CSSCCC(=O)N[C@@H](Cc2ccc(O)cc2)C(=O)N[C@@H](Cc2ccccc2)C(=O)N[C@@H](CCC(N)=O)C(=O)N[C@@H](CC(N)=O)C(=O)N1)C(=O)NCC(N)=O [desmopressin-acetate] (10 µM) | 0.0379 | 97.5% (inactive)
CCOC(=O)[C@H](C)C[C@@H](Cc1ccc(-c2ccccc2)cc1)NC(=O)CCC(=O)O [sacubitril] (10 µM) | 0.156 | 102% (inactive)
CN(C)CCC(c1ccccc1)c1ccccn1 (configuration not stated) [pheniramine] (10 µM) | -0.131 | 110% (inactive)
CC(=O)N(CC(O)CO)c1c(I)c(C(=O)NCC(O)CO)c(I)c(C(=O)NCC(O)CO)c1I (configuration not stated) [iohexol] (10 µM) | 0.142 | 104% (inactive)
CC1(C)S[C@@H]2[C@H](N3C(=O)[C@@H](c4ccccc4)NC3(C)C)C(=O)N2[C@H]1C(=O)O [hetacillin] (10 µM) | 0.138 | 96.5% (inactive)
CSCC[C@H](NC(=O)[C@H](Cc1ccccc1)NC(=O)CNC(=O)CNC(=O)[C@@H](N)Cc1ccc(O)cc1)C(=O)O [metenkephalin] (10 µM) | 0.247 | 91% (inactive)
CCCN(CCC)S(=O)(=O)c1ccc(C(=O)O)cc1 [probenecid] (10 µM) | -0.0854 | 106% (inactive)
C1=C2CCCN[C@H]2[C@@H]2C[C@H]1[C@H]1CCCCN1C2 [aloperine] (10 µM) | 0.199 | 102% (inactive)
O=S(=O)(O)c1cc(I)c(O)c2ncccc12 [chiniofon] (10 µM) | 0.0464 | 102% (inactive)
CCc1nc2ccc(Cl)cn2c1C(=O)NCc1ccc(N2CCC(c3ccc(OC(F)(F)F)cc3)CC2)cc1 (10 µM) | 0.0715 | 96% (inactive)
CCCCCCOc1ccccc1C(N)=O [exalamide] (10 µM) | 0.105 | 108% (inactive)
CCCCOc1cc(C(=O)NCCN(CC)CC)c2ccccc2n1 [cinchocaine] (10 µM) | 0.435 | 88% (inactive)
O=C(O)CCn1c2c(c3ccccc31)C[C@H](NS(=O)(=O)c1ccc(F)cc1)CC2 [ramatroban] (10 µM) | -0.0055 | 102% (inactive)
COC(=O)C1=C(C)NC(C)=C(C(=O)OC2CCCN(Cc3ccccc3)C2)C1c1cccc([N+](=O)[O-])c1 (configuration not stated) [benidipine] (10 µM) | 0.0303 | 102% (inactive)
CC(C)=CCC/C(C)=C/CC/C(C)=C/CC[C@]1(C)CCc2cc(O)cc(C)c2O1 [delta-tocotrienol] (10 µM) | 0.0442 | 104% (inactive)
COc1cc2c(=O)c(-c3ccc(O)cc3)coc2cc1O [glycitein] (10 µM) | 0.00478 | 110% (inactive)
COc1ccc2[nH]c([S+]([O-])Cc3ncc(C)c(OC)c3C)nc2n1 (configuration not stated) [tenatoprazole] (10 µM) | 0.162 | 105% (inactive)

SMILES | morphology score [1] | SARS-CoV-2 infection rate [2]
c1ccc(Oc2nc(NC3CCCCC3)c3[nH]cnc3n2)cc1 (0.833333 µM) | 0.191 | 104% (inactive)
CCOc1nc2cccc(C(=O)OC(C)OC(=O)OC3CCCCC3)c2n1Cc1ccc(-c2ccccc2-c2nn[nH]n2)cc1 (configuration not stated) [candesartan-cilexetil] (10 µM) | 0.13 | 92.5% (inactive)
Cc1cccc(C)c1NC(=O)CN1CCCC1=O [nefiracetam] (10 µM) | 0.0495 | 113% (inactive)
CC(C)NC[C@@H](O)COc1ccccc1-n1cccc1 (racemic) [isamoltane] (10 µM) | -0.204 | 114% (inactive)
COC[C@@H](NC(C)=O)C(=O)NCc1ccccc1 [Lacosamide] (10 µM) | -0.1 | 103% (inactive)
CCn1cc(-c2ccnc3[nH]c(-c4cccc(CN(C)C)c4)cc23)c(-c2ccc(NC(=O)N(C)C)cc2)n1 (0.833333 µM) | -0.185 | 106% (inactive)
Nc1nc(Nc2ccccc2)nc2c1ncn2[C@@H]1O[C@H](CO)[C@@H](O)[C@H]1O (10 µM) | 0.144 | 102% (inactive)
CC[C@H]1OC(=O)[C@H](C)[C@@H](O[C@H]2C[C@@](C)(OC)[C@@H](O)[C@H](C)O2)[C@H](C)[C@@H](O[C@@H]2O[C@H](C)C[C@H](N(C)C)[C@H]2O)[C@](C)(O)C[C@@H](C)C(=O)[C@H](C)[C@@H](O)[C@]1(C)O [erythromycin] (10 µM) | -0.171 | 102% (inactive)
COc1cccc2c1C(=O)c1c(O)c3c(c(O)c1C2=O)C[C@@](O)(C(=O)CO)C[C@@H]3O[C@H]1C[C@H](N)[C@@H](O)[C@H](C)O1 [Epirubicin Hydrochloride] (10 µM) | -0.016 | 108% (inactive)
CCCCC#Cc1nc(NC)c2ncn([C@@H]3O[C@H](CO)[C@@H](O)[C@H]3O)c2n1 (10 µM) | 0.143 | 96% (inactive)
CCOC(=O)OC(C)OC1=C(C(=O)Nc2ccccn2)N(C)S(=O)(=O)c2ccccc21 (configuration not stated) [ampiroxicam] (10 µM) | -0.00273 | 102% (inactive)
CN[C@@H](C)C(=O)N[C@H](C(=O)N1CCC[C@H]1C(=O)Nc1sc(-c2ncco2)nc1-c1ccccc1)C1CCCCC1 (10 µM) | 0.185 | 102% (inactive)
CCc1ccc(/C=C/C(=O)Nc2ccc(C(C)=O)cc2)o1 [heclin] (10 µM) | 0.263 | 77% (inactive)
Cc1cccc(C(=O)NCN2CCN(c3ccccc3C#N)CC2)c1 (10 µM) | 0.161 | 102% (inactive)
CC1(C)CC[C@]2(NC(=O)C(C)(F)F)CC[C@]3(C)[C@H](C(=O)C=C4[C@@]5(C)C=C(C#N)C(=O)C(C)(C)[C@@H]5CC[C@]43C)[C@@H]2C1 [Omaveloxolone (RTA-408)] (10 µM) | -0.212 | 112% (inactive)
N=C(N)Nc1ccc(Cl)cc1 [4-chlorophenylguanidine] (10 µM) | -0.231 | 114% (inactive)
CCCCNC(=O)[C@@H]1Cc2ccccc2N1C(=O)[C@@H](N)CC [butabindide] (10 µM) | 0.203 | 86.5% (inactive)
C[C@@H]1C[C@H]2[C@@H]3CCC4=CC(=O)C=C[C@]4(C)[C@@]3(F)[C@@H](O)C[C@]2(C)[C@@]1(O)C(=O)COP(=O)(O)O (10 µM) | 0.0439 | 99% (inactive)
